# Assay results published in PubChem BioAssay (NCATS).
# Values joined by “and” are separate entries in the source; they are usually repeats but may differ in a detail not shown here. Equal values may be shown once. Inconclusive results are not listed. Entries that show only a call come without a potency. Active and inactive are the calls of the source. Calls come from the whole dose curve; as a rule, active = well fitted cell-killing curve with a large enough effect; inconclusive = small, poorly fitted or top-dose-only effect, or effect the other way; inactive = flat fitted curve, though single readings scatter.
# Tested on: CAOV3
# Experiment: Primary qHTS to identify gynecologic anti-cancer compounds using libraries of approved drugs and bioactive compounds (AID 1345084); note: nearly all actives have a fitted effect of over 55% in size
# Details: Gynecologic cancer cell panel viability, ATPlite luminescence, 48 h; series mostly up to 57.5 µM
# In short: (§1)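 Cells, 1,000 per well, plated 16 h, then exposed 48 h at 37 C to compounds. Viability by ATPlite luminescence after 15 min at room temperature.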
# Potency is the fitted concentration of half-maximal effect.
row,Compound,Potency
1,CCCCCCCCCCCCCCCCCC(=O)OCC(O)CO (configuration not stated),inactive
2,CN1[C@@H]2CC[C@H]1CC(OC(=O)c1c[nH]c3ccccc13)C2 (some centres not stated),inactive
3,CCCOC(C(=O)OC1CCN(C)CC1)(c1ccccc1)c1ccccc1,inactive
4,CO/N=C1\CN(c2nc3c(cc2F)c(=O)c(C(=O)O)cn3C2CC2)CC1CN (configuration not stated),inactive
5,COc1cc2c(cc1OC)C(C(C(=O)N(CCc1ccc(OC)c(OC)c1OC)CCc1ccc(OC)c(OC)c1OC)c1ccccc1)=NCC2 (configuration not stated),inactive
6,Oc1c(Cl)cc(Cl)cc1Sc1cc(Cl)cc(Cl)c1O,inactive
7,O=C1c2ccccc2C(=O)C1c1ccccc1,inactive
8,Cc1ccc(O)c2ncccc12,inactive
9,O=C(Nc1ccc(Oc2ccc(Cl)cc2)c(Cl)c1)c1cc(I)cc(I)c1O,inactive
10,CC(=O)[C@H]1CC[C@H]2[C@@H]3C[C@H](C)C4=CC(=O)CC[C@]4(C)[C@H]3[C@@H](O)C[C@]12C,inactive
11,O=C(OCC(O)CO)c1ccccc1Nc1ccnc2cc(Cl)ccc12 (configuration not stated),inactive
12,CCN1CCC[C@H]1CNC(=O)c1c(OC)ccc(Br)c1OC,inactive
13,CC(C)COC(=O)c1ccc(N)cc1,inactive
14,O=C1OCCN1/N=C/c1ccc([N+](=O)[O-])o1,inactive
15,Oc1ccc(O)cc1,inactive
16,C[C@]12C=CC(=O)C=C1CC[C@@H]1[C@@H]2[C@@H](O)C[C@@]2(C)[C@H]1CC[C@]2(O)C(=O)CO,inactive
17,O=C1OC(c2ccc(O)cc2)(c2ccc(O)cc2)c2ccccc21,inactive
18,NCCc1ccn[nH]1,inactive

row,Compound,Potency
1,COc1cccc2c1C(=O)c1c(O)c3c(c(O)c1C2=O)C[C@@](O)(C(=O)CO)C[C@@H]3O[C@H]1C[C@H](N)[C@H](O)[C@H](C)O1,2.51 µM (active)
2,COC1=CC(=O)C[C@@H](C)[C@]12Oc1c(Cl)c(OC)cc(OC)c1C2=O,inactive
3,CC(CCc1ccccc1)NCC(O)c1ccc(O)c(C(N)=O)c1 (configuration not stated),inactive
4,C#C[C@]1(O)CC[C@H]2[C@@H]3CCc4cc(OC5CCCC5)ccc4[C@H]3CC[C@@]21C,inactive
5,CCCCC1=NC2(CCCC2)C(=O)N1Cc1ccc(-c2ccccc2-c2nn[nH]n2)cc1,inactive
6,O=C(CCN1CCC(c2ccccc2)C1)c1ccc2c(c1)OCCO2 (configuration not stated),inactive
7,C=CCc1ccc(O)c(OC)c1,inactive
8,C[C@]12CC[C@@H]3c4ccc(O)cc4CC[C@H]3[C@@H]1C[C@@H](O)[C@@H]2O,inactive
9,O=c1[nH]c(=O)n([C@H]2CCCO2)cc1F,inactive
10,C[C@]12CC[C@H]3[C@@H](CCC4=CC(=O)CC[C@@]43C)[C@@H]1CC[C@@H]2C(=O)CO,inactive
11,CC(=O)OCC(=O)NCCCOc1cccc(CN2CCCCC2)c1,inactive
12,OC[C@H]1O[C@@H](n2cnc3c(=S)nc[nH]c32)[C@H](O)[C@@H]1O,inactive
13,CCCCOc1ccc(OCCCN2CCOCC2)cc1,inactive
14,CC(C)n1nc(-c2cc3cc(O)ccc3[nH]2)c2c(N)ncnc21,1.58 µM (active)
15,CCCN1CCCC[C@H]1C(=O)Nc1c(C)cccc1C,inactive
16,CC(=O)Oc1ccc2c(c1)CC[C@@H]1[C@@H]2CC[C@]2(C)[C@@H](O)CC[C@@H]12,inactive
17,CC(C)(C)NC(=O)[C@@H]1CN(Cc2cccnc2)CCN1C[C@@H](O)C[C@@H](Cc1ccccc1)C(=O)N[C@H]1c2ccccc2C[C@H]1O,inactive
18,CC(Cc1cccc(C(F)(F)F)c1)NCCOC(=O)c1ccccc1 (configuration not stated),inactive

# Tested on: CASKI
# Experiment: as above
# Details: Gynecologic cancer cell panel viability, ATPlite luminescence, 48 h; series mostly up to 57.5 µM
# In short: as §1
row,Compound,Potency
1,CCCCCCCCCCCCCCCCCC(=O)OCC(O)CO (configuration not stated),inactive
2,CN1[C@@H]2CC[C@H]1CC(OC(=O)c1c[nH]c3ccccc13)C2 (some centres not stated),inactive
3,CCCOC(C(=O)OC1CCN(C)CC1)(c1ccccc1)c1ccccc1,inactive
4,CO/N=C1\CN(c2nc3c(cc2F)c(=O)c(C(=O)O)cn3C2CC2)CC1CN (configuration not stated),inactive
5,COc1cc2c(cc1OC)C(C(C(=O)N(CCc1ccc(OC)c(OC)c1OC)CCc1ccc(OC)c(OC)c1OC)c1ccccc1)=NCC2 (configuration not stated),inactive
6,Oc1c(Cl)cc(Cl)cc1Sc1cc(Cl)cc(Cl)c1O,inactive
7,O=C1c2ccccc2C(=O)C1c1ccccc1,inactive
8,Cc1ccc(O)c2ncccc12,inactive
9,O=C(Nc1ccc(Oc2ccc(Cl)cc2)c(Cl)c1)c1cc(I)cc(I)c1O,inactive
10,CC(=O)[C@H]1CC[C@H]2[C@@H]3C[C@H](C)C4=CC(=O)CC[C@]4(C)[C@H]3[C@@H](O)C[C@]12C,inactive
11,O=C(OCC(O)CO)c1ccccc1Nc1ccnc2cc(Cl)ccc12 (configuration not stated),inactive
12,CCN1CCC[C@H]1CNC(=O)c1c(OC)ccc(Br)c1OC,inactive
13,CC(C)COC(=O)c1ccc(N)cc1,inactive
14,O=C1OCCN1/N=C/c1ccc([N+](=O)[O-])o1,inactive
15,Oc1ccc(O)cc1,inactive
16,C[C@]12C=CC(=O)C=C1CC[C@@H]1[C@@H]2[C@@H](O)C[C@@]2(C)[C@H]1CC[C@]2(O)C(=O)CO,inactive
17,O=C1OC(c2ccc(O)cc2)(c2ccc(O)cc2)c2ccccc21,inactive
18,NCCc1ccn[nH]1,inactive

row,Compound,Potency
1,COc1cccc2c1C(=O)c1c(O)c3c(c(O)c1C2=O)C[C@@](O)(C(=O)CO)C[C@@H]3O[C@H]1C[C@H](N)[C@H](O)[C@H](C)O1,2 µM (active)
2,COC1=CC(=O)C[C@@H](C)[C@]12Oc1c(Cl)c(OC)cc(OC)c1C2=O,inactive
3,CC(CCc1ccccc1)NCC(O)c1ccc(O)c(C(N)=O)c1 (configuration not stated),inactive
4,C#C[C@]1(O)CC[C@H]2[C@@H]3CCc4cc(OC5CCCC5)ccc4[C@H]3CC[C@@]21C,inactive
5,CCCCC1=NC2(CCCC2)C(=O)N1Cc1ccc(-c2ccccc2-c2nn[nH]n2)cc1,inactive
6,O=C(CCN1CCC(c2ccccc2)C1)c1ccc2c(c1)OCCO2 (configuration not stated),inactive
7,C=CCc1ccc(O)c(OC)c1,inactive
8,C[C@]12CC[C@@H]3c4ccc(O)cc4CC[C@H]3[C@@H]1C[C@@H](O)[C@@H]2O,inactive
9,O=c1[nH]c(=O)n([C@H]2CCCO2)cc1F,inactive
10,C[C@]12CC[C@H]3[C@@H](CCC4=CC(=O)CC[C@@]43C)[C@@H]1CC[C@@H]2C(=O)CO,inactive
11,CC(=O)OCC(=O)NCCCOc1cccc(CN2CCCCC2)c1,inactive
12,OC[C@H]1O[C@@H](n2cnc3c(=S)nc[nH]c32)[C@H](O)[C@@H]1O,2.24 µM (active)
13,CCCCOc1ccc(OCCCN2CCOCC2)cc1,inactive
14,CC(C)n1nc(-c2cc3cc(O)ccc3[nH]2)c2c(N)ncnc21,8.91 µM (active) and 15.8 µM (active)
15,CCCN1CCCC[C@H]1C(=O)Nc1c(C)cccc1C,inactive
16,CC(=O)Oc1ccc2c(c1)CC[C@@H]1[C@@H]2CC[C@]2(C)[C@@H](O)CC[C@@H]12,inactive
17,CC(C)(C)NC(=O)[C@@H]1CN(Cc2cccnc2)CCN1C[C@@H](O)C[C@@H](Cc1ccccc1)C(=O)N[C@H]1c2ccccc2C[C@H]1O,inactive
18,CC(Cc1cccc(C(F)(F)F)c1)NCCOC(=O)c1ccccc1 (configuration not stated),inactive
